Values without a mark were called inactive. Calls of active or inactive are those of the source. Calls come from the whole dose curve; as a rule, active = well fitted activation curve with a large enough effect; inconclusive = small, poorly fitted or top-dose-only effect; inactive = no such curve, though single readings can be large or run the other way.
Potency is the fitted concentration of half-maximal effect.

Sequence of Cytochrome P450 3A4 (Homo sapiens) (P08684 whole entry, looked up): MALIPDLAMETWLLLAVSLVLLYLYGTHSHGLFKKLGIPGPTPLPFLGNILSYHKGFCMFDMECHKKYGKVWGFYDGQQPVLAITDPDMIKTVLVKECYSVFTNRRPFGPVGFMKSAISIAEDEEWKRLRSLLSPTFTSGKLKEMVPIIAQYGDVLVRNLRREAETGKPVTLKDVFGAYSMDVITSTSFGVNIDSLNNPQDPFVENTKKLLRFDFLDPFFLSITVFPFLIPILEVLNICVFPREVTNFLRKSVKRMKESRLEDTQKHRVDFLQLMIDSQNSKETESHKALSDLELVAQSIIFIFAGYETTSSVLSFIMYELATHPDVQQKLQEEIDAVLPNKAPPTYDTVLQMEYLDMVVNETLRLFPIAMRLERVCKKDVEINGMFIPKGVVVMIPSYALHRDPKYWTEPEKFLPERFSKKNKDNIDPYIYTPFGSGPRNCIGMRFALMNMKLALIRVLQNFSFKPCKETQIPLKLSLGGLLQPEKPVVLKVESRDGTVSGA

This experiment concerns the target Cytochrome P450 3A4 (Homo sapiens) (UniProt P08684). The experiment in a line: qHTS Assay for Activators of Cytochrome P450 3A4 (AID 885). Note: nearly all actives have a fitted effect of over 65% in size. The note with it: recombinant CYP3A4, Luciferin-PPXE luminescence, 60 min; series mostly up to 11.4 µM; activity change, positive = activation: at the top concentration. On the procedure: NIH Molecular Libraries Screening Centers Network [MLSCN]
NIH Chemical Genomics Center [NCGC]
The P450 gene superfamily is involved in the metabolism and clearance of xenobiotics. This assay used human CYP3A4 to measure the dealkylation of luciferin-6' phenylpiperazinylyl (Luciferin-PPXE; […]) to luciferin. The luciferin is then measured by luminescence after the addition of a luciferase detection reagent. Luciferin-PPXE concentration in the assay was equal to its KM for CYP3A4. Inhibitors and some substrates limit the production of luciferin, and decrease measured luminescence; activators increase the production of luciferin and luminescence.
NCGC Assay Protocol Summary:
Two uL of enzyme and substrate mix (final concentrations: 20nM CYP3A4, 25uM Luciferin-PPXE, 200mM KPO4) were dispensed into a white, solid bottom 1536-well microtiter plate. 23nL of compound was transferred by a pin tool. The plate was incubated at RT for 10 min. Two uL of an NADPH regeneration solution (Promega supplied reagent) was dispensed and the reaction was allowed to continue for 60 min at RT. Then the reaction was stopped by reconstituted luciferin detection buffer. After another 20 min of incubation the plate was read on the ViewLux (Perkin Elmer) at 60 sec exposure and 2x2 binning. This protocol was carried out with Promega-Glo reagents and further information can be found at http://www.promega.com/tbs/tb325/tb325.pdf. Data were normalized to the to AC100 inhibition (57 uM ketoconazole).
Keywords: P450, CYP2D6, Luciferase, MLSMR, MLSCN, NIH Roadmap, qHTS, NCGC
In general terms: In qHTS, concentration-response curves come from the screen itself.
For `COc1c(O)ccc2c1CN1CCc3cc4c(cc3[C@@H]1C2)OCO4`, the “activity change, positive = activation” value is -40.3%.

Consider `COc1ccc(C[C@@H]2C(=O)N[C@H](C)C(=O)N(C)[C@@H]3Cc4ccc(cc4)Oc4cc(ccc4O)C[C@H](C(=O)N[C@@H](C)C(=O)N[C@H](C)C(=O)N2C)N(C)C3=O)cc1`, for which the “activity change, positive = activation” value was -73.9%.

For `O=C(O)c1nc2nc(Cl)c(Cl)nc2[nH]1`, the “activity change, positive = activation” value was -44.2%.

Take `O=C(O)CCc1nc(-c2ccccc2-n2cccc2)no1`: the “activity change, positive = activation” value was -97.2%.

Take `Cc1[nH]c2c(C)ccc(C)c2c1CC(=O)O`: the “activity change, positive = activation” value is -54.2%.

In the case of `COCCn1c(=O)c(-c2cccc(C#N)c2)nc2cnc(N3CCNCC3)nc21`, the “activity change, positive = activation” value was -65% [at 57.1 µM].

For the molecule `COc1ccc(C(=O)N2CCC[C@@]3(CCN(c4ccccc4)C3)C2)cc1`, the “activity change, positive = activation” value is -50.6% [at 57.1 µM].

Turning to `COCCn1c(=O)c(-c2ccc(OC)cc2)nc2cnc(OC)nc21`, the “activity change, positive = activation” value is -70.4% [at 57.1 µM].

For the molecule `N#CCCn1c(=O)c(-c2ccccc2)nc2cnc(OCc3ccccc3)nc21`, the “activity change, positive = activation” value was -53.4% [at 57.1 µM].

With `CC1(C)[C@@H]2CC[C@@](C)(C2)[C@H]1OC(=O)c1ccccc1C(=O)O`, the “activity change, positive = activation” value is -58.4%.

Take `NC(N)=Nc1nc2ccc([N+](=O)[O-])cc2[nH]1`: the Potency is 3.16 µM (active).

Consider `Cc1c(N2CCCC2)cc2c(c1NC(=O)c1ccccc1Cl)C(C)(C)CC2(C)C`, for which the “activity change, positive = activation” value is -48.8%.

Regarding `c1ccc(CSc2nnc3c4ccccc4c4ccccc4c3n2)cc1`, the “activity change, positive = activation” value is -30.6%.

As to `Cc1ccc(C)c(C(=N)c2ccccc2Cc2ccccc2)c1`, the “activity change, positive = activation” value is -65.7%.

`O=c1c2ccccc2sc2c(CO)ccc(NCCN3CCCCC3)c12`: the “activity change, positive = activation” value is -41%.

Take `O=S(=O)(c1cnccc1N1CCN(CCO)CC1)N1CCCC1`: the “activity change, positive = activation” value was -62.4%.

On to `CN1CCN(c2ccncc2S(=O)(=O)N2CCN(C)CC2)CC1`, for which the “activity change, positive = activation” value is -31.8%.

Take `NC(N)=N/N=C(/c1ccccc1)c1ccc(O)cc1O`: the “activity change, positive = activation” value is -56.9%.

Turning to `CCCC[C@]1(C2CCCC2)Cc2cc(OCC(=O)O)c(Cl)c(Cl)c2C1=O`, the “activity change, positive = activation” value was -53.5% [at 57.1 µM].

As to `Cc1cc(=O)oc2cc(O)cc(O)c12`, the “activity change, positive = activation” value is -74.3% [at 57.1 µM].

`FC(F)(F)c1cccc(-c2nc3nc(Cl)c(Cl)nc3[nH]2)c1`: the “activity change, positive = activation” value is -32.4%.

Take `CC/C=C/C/C=C/C/C=C/CCCCCCCC(=O)OCC`: the “activity change, positive = activation” value is -65.9% [at 57.1 µM].

For `CN(CCc1ccccn1)c1ccc2c(c1)C(=O)c1ccccc1-2`, the “activity change, positive = activation” value was -76.3%.

As to `Br/C(=N\Nc1nn[nH]n1)c1ccncc1`, the “activity change, positive = activation” value is -35.4%.

As to `Cc1cc2nc(N)sc2cc1C`, the “activity change, positive = activation” value is -85.6% [at 57.1 µM].

Consider `Cc1cc(O)c(C(C)C)cc1NC(=O)Nc1cccc2ccccc12`, for which the “activity change, positive = activation” value was -43.8%.

Take `CN[C@]1(C)[C@@H]2CC[C@@H](C2)C1(C)C`: the “activity change, positive = activation” value is -36.7% [at 57.1 µM].

In the case of `NNC(=O)CNc1cccc(Br)c1`, the “activity change, positive = activation” value is -42.7%.

Take `Nc1ccc2c(c1)C(=O)c1ccccc1C2=O`: the “activity change, positive = activation” value is -97.8% [at 57.1 µM].

As to `Cc1ccc(-c2nc(-c3nccc4ccccc34)oc2-c2ccccc2)cc1`, the “activity change, positive = activation” value was -34.4%.

For the molecule `S=C1N[C@H](c2ccccc2)N[C@H](c2ccccc2)S1`, the “activity change, positive = activation” value is -32.6%.

As to `Cc1ccc(N=Nc2ccc(N)cc2C)c(S(N)(=O)=O)c1`, the “activity change, positive = activation” value is -52.9%.

On to `CC1=C/C(=N/O)C([C@H]2C=C(C)CC(C)(C)[C@@H]2O)C(C)(C)C1` (stereo not given in full), for which the “activity change, positive = activation” value is -30.1%.

Consider `O=[N+]([O-])c1ccc2c(N=Nc3ccc4ccccc4c3O)c(O)cc(S(=O)(=O)O)c2c1`, for which the “activity change, positive = activation” value is -32.6%.

As to `CCNc1ncc2nc(CCc3ccccc3)c(=O)n(-c3ccc(OC)cc3)c2n1`, the “activity change, positive = activation” value was -72.1% [at 57.1 µM].

For the molecule `Cc1ccc(S(=O)(=O)O[C@H]2C[C@@H](C(C)(C)C)CC[C@@H]2c2ccccc2)cc1`, the “activity change, positive = activation” value was -49.6%.

Regarding `CC(C)(C)c1ccc(-c2nnc(SCc3ccc(Cl)cc3)n2-c2cccc(C(F)(F)F)c2)cc1`, the “activity change, positive = activation” value is -47.7%.

Take `Cc1cc(O)c(C(C)C)cc1C1(c2cc(C(C)C)c(O)cc2C)OC(=O)c2ccccc21`: the “activity change, positive = activation” value is -72.8%.

As to `O=C1C2=C(Nc3cc([N+](=O)[O-])ccc3N2)O[C@@H]1c1c[nH]c2ccc(COc3ccccc3)cc12`, the “activity change, positive = activation” value was -59.5%.

In the case of `C[C@@H]1C[C@H]2[C@H]3C[C@@H](F)C4=CC(=O)C=C[C@]4(C)[C@@]3(Cl)[C@@H](O)C[C@@]2(C)[C@@H]1C(=O)COC(=O)C(C)(C)C`, the “activity change, positive = activation” value was -2.04% [at 25.6 µM].

The values are drawn from PubChem BioAssay (NCATS).
